Rows were chosen to be rich in hits. Some 3.3% of all compounds tested hit in one or more screens of this group.
Vaccinia mCherry – vaccinia inhibition (mCherry reporter); Vaccinia virus mCherry reporter infection, fluorescence; hit rate 0.63% among 310,000; AID 720579; Potency, µM (top dose mostly 36.5 µM), actives largely listed as inhibitors; calls by dose curve; tested in A549 cells; further: nearly all actives have a fitted effect of over 35% in size
HCV inhibitor – inhibitors of hepatitis C virus infection; hit rate 3.4% among 340,000; Huh7.5.1 HCVcc-Cre infection, luciferase reporter, 44 h; Potency, µM (highest dose often 41.8 µM), actives largely listed as inhibitors; active means well fitted inhibition curve with a large enough effect; inconclusive means small, poorly fitted or top-dose-only effect, or another doubt; inactive means no such curve, though single readings can be large or run the other way
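Seed cells (1,000/well) for 4 h; treat with compound and infect with HCVcc-Cre, moi about 0.5. Incubate 44 h, then detect luciferase activity.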
VACV Venus inh – inhibitors of vaccinia virus (Venus reporter); Vaccinia virus Venus reporter expression, fluorescence; hit rate 0.46% among 330,000; Potency, µM (top dose mostly 36.5 µM), actives largely listed as inhibitors; calls by dose curve; tested in A549 cells; further: nearly all actives have a fitted effect of over 30% in size
A number is an active result.

For Cc1cc(N2CCN(C(=O)Nc3ccc(F)cc3F)CC2)c2ccccc2n1 the results were Vaccinia mCherry inactive, HCV inhibitor inconclusive and VACV Venus inh inactive.
For COc1cc2nc(CCNCc3ccccc3)nc(NC3CCN(C)CC3)c2cc1OC the results were Vaccinia mCherry inactive and VACV Venus inh inactive.
For COc1ccc(CNC(=O)[C@H](C)N2C(=O)N3CCc4c([nH]c5ccccc45)[C@@]3(C)C2=O)cc1OC the results were Vaccinia mCherry inactive, HCV inhibitor 3.5µM and VACV Venus inh inactive.
For Cn1c(=O)c2c(nc(NCCNC(=O)c3ccco3)n2Cc2ccc(Cl)cc2Cl)n(C)c1=O the results were Vaccinia mCherry inactive, HCV inhibitor inactive and VACV Venus inh inactive.
CCOC(=O)CCCCN(Cc1ccccc1F)S(=O)(=O)c1ccc(F)c(C(=O)Nc2cc(Cl)cc(Cl)c2)c1 was read as Vaccinia mCherry inactive and VACV Venus inh inactive.
Screening COc1ccc(CNCCC(c2ccc(OC(C)C)cc2)C(C)C)cc1OC (stereo not drawn) returned HCV inhibitor 8.91µM.
CN(Cc1ccccc1)c1ncnc2[nH]ncc12 was read as Vaccinia mCherry inactive, HCV inhibitor inactive and VACV Venus inh inactive.
`COc1ccc(CN2C(=O)C(CC(C)C)Nc3ncnc(N4CCN(c5ccccn5)CC4)c32)cc1` (stereo not drawn) gave Vaccinia mCherry inactive, HCV inhibitor inactive and VACV Venus inh inconclusive.
`Cc1nn(-c2ccc([N+](=O)[O-])cc2)c2c1C(c1ccc(OC(F)F)cc1)N1C(=N2)C(=O)Nc2ccccc21` (stereo not drawn) gave Vaccinia mCherry inactive, HCV inhibitor 2µM and VACV Venus inh inactive.
CCCCN(CC)CCCNC(=O)CS(=O)(=O)Cc1nc(-c2ccc(C)cc2)oc1C was read as Vaccinia mCherry inactive and VACV Venus inh inactive.
CC1CN(S(=O)(=O)c2cccc(C(=O)Nc3ccc(N4CCCCC4)cc3)c2)CC(C)O1 (stereo not drawn) was read as Vaccinia mCherry inactive and VACV Venus inh inactive.
For CCOC(=O)c1c(NC(=O)CN(CC)CC)sc2c1CCN(C(=O)OCC)C2 the results were Vaccinia mCherry inconclusive, HCV inhibitor 2.8µM and VACV Venus inh inconclusive.
Screening Cc1ccc(S(=O)(=O)Nc2ccc(-c3ccc(N4CCCCCC4)nn3)cc2)cc1C returned Vaccinia mCherry inactive and VACV Venus inh inactive.
`CCCC(=O)N1CCN(c2ccc(NC(=O)c3cc4ccccc4o3)cc2Cl)CC1` gave HCV inhibitor 2.2µM and VACV Venus inh 10µM.
Screening O=c1[nH]c(=S)ccn1C1OC(CO)C(O)C1O (stereo not drawn) returned Vaccinia mCherry inactive, HCV inhibitor inactive and VACV Venus inh inactive.
For COCCNC(=O)c1ccc(Cl)c(S(=O)(=O)Nc2cccc(C)c2C)c1 the results were Vaccinia mCherry inactive and VACV Venus inh inactive.
Screening Cc1nc(COc2ccc(C(=O)Nc3ccccc3N3CCOCC3)cc2)cs1 returned Vaccinia mCherry inactive, HCV inhibitor 11µM and VACV Venus inh inactive.
`O=C(NCCCN1CCCC1=O)c1ccc2c(c1)NC(=O)c1ccccc1S2` gave Vaccinia mCherry inactive, HCV inhibitor inactive and VACV Venus inh inactive.
CCCCCCOc1ccc(CN2CCN(C)CC2)cc1 was read as HCV inhibitor 1.8µM.
For CC1CN(S(=O)(=O)c2cccc(C(=O)Nc3ccccc3N3CCCC3)c2)CC(C)O1 (stereo not drawn) the results were Vaccinia mCherry inactive, HCV inhibitor 31.6µM and VACV Venus inh inactive.
For COc1ccc(CSc2nc3ccncc3n2CC(=O)Nc2cc(C)cc(C)c2)cc1 the results were Vaccinia mCherry inactive and VACV Venus inh inactive.
Cc1ccc(NC(=O)Nc2ccnc(-c3cccnc3)n2)cc1 was read as HCV inhibitor 11µM.
CCC(=O)c1ccc(OCC(=O)N2CCN(c3ncccn3)CC2)cc1 was read as Vaccinia mCherry inactive, HCV inhibitor inactive and VACV Venus inh inactive.
For COc1ccccc1N1CCN(C(=O)CSc2ncnc3scc(-c4ccccc4)c23)CC1 the results were Vaccinia mCherry inactive, HCV inhibitor inconclusive and VACV Venus inh inactive.
Screening COc1ccccc1C1CN(Cc2ccc(Sc3nncn3C)o2)Cc2ccccc2O1 (stereo not drawn) returned Vaccinia mCherry inactive and VACV Venus inh inactive.
c1ccc(OCCN2CCN(C(c3ccccc3)c3ccccc3)CC2)cc1 was read as HCV inhibitor 11µM.
CCN(CC(=O)Nc1ccc(NC(C)=O)cc1)C(=O)/C=C/c1cn(-c2ccccc2)nc1-c1cccs1 was read as Vaccinia mCherry inactive, HCV inhibitor inconclusive and VACV Venus inh inactive.
For Cc1ccc(NC(=O)c2cnn(-c3ccc(C)c(C)c3)c2C2CCN(C(=O)OC(C)(C)C)CC2)c(C)c1 the results were Vaccinia mCherry inactive and VACV Venus inh inactive.
